Laboratory results published in PubChem BioAssay AID588342 (National Center for Advancing Translational Sciences (NCATS), 2011).
Hit rate of the full screen: of about 360,000 compounds, about 25,000 (6.9%) were called active. Not shown: some 9% with an inconclusive outcome. Calls come from the whole dose curve; as a rule, active = well fitted inhibition curve with a large enough effect; inconclusive = small, poorly fitted or top-dose-only effect; inactive = flat fitted curve, though single readings scatter. The list comes from a sample in which actives are over-represented; it also holds similar structures and randomly drawn compounds.

Biological target: Luciferin 4-monooxygenase (Photinus pyralis) (UniProt P08659)
Experiment: qHTS profiling assay for firefly luciferase inhibitor/activator using purifed enzyme and Km concentrations of substrates (counterscreen for miR-21 project); note: nearly all actives have a fitted effect of over 55% in size;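 for activity change, negative = inhibition: plate controls were vehicle for no effect and reference inhibitor for full effect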
Conditions: purified FLuc, luminescence inhibition; series mostly up to 57.5 µM; activity change, negative = inhibition: at the top concentration
Description: MLPCN Grant: 1 R21 NS059478-01 (miR-21 grant) Assay Provider: NCGC NCGC Assay Overview: Firefly (Photinus pyralis) luciferase is one of the most commonly used transcriptional reporters for a number of reasons. It is considered one of the more dynamically responsive reporters -that is, responsive to changes in reporter transcription - as it requires no post-translational modifications and is enzymatically active directly after protein synthesis (Wood, 1998). Additionally, the half-life of the luciferase protein is short relative to other reporter-gene products (Wood, 1995). Whereas reporters with long half-lives potentially allow for increased signal due to accumulation of reporter-gene product, once accumulated in the cell, dynamic changes in reporter-gene expression may be difficult to detect(Fan and Wood, 2007; Almond et al., 2004). It has been shown that wild-type P. pyralis luciferase has a half-life of approximately […] hours in mammalian cells (Thompson et al., 1991). Firefly luciferase reporter-gene assays are also generally considered one of the most sensitive assay types (Wood, 1995; Wood, 1998). Although light produced in a bioluminescence reaction is of lower intensity than that produced during fluorescence emission, this is offset by little to no background light inherent to luminescent assays. Thus the luciferase reporter can be expressed at much lower levels than fluorescent proteins while still providing robust signal. # However, it was initially observed, in 1991, by Thompson et al., that compounds that resemble the substrates of firefly luciferase (FLuc) can act as competitive inhibitors of the enzyme, and that these compounds, upon interaction with luciferase in the cell, can actually stabilize the protein and increase its half-life. Accumulated intracellular FLuc protein can be measured as an increase in luminescence signal, upon addition of detection reagents (which contain high concentrations of FLuc substrates) commonly used in high-throughput screening. In cell-based reporter gene assays that use FLuc as the reporter gene to quantitate the potential influence of a given compound against the target biology, this apparent increase in luminescence can mistakenly be interpreted as identification of a compound that is active against the target of interest. This is the case for the miR-21 FLuc reporter gene assay used to identify inhibitors of the miR-21 pathway (PubChem AID 2289) - compounds of interest will inhibit miR-21 biogenesis/expression or activity, and are identified by causing an increase in luminescence, due to increased FLuc translation. However, FLuc inhibitory compounds that stabilize the FLuc protein will give an identical read-out, making it difficult to distinguish compounds that are active against the target from those active against FLuc. Previous profiling work to determine the prevalence of compounds that affect FLuc enzymatic activity (PubChem AID 411) identified that ~3% of the MLSMR library (then at ~72K) inhibited FLuc. […] Since the MLSMR had grown to ~350K compounds, and since it was expected that a significant percentage of compounds found active in the miR-21 FLuc assay would be FLuc inhibitors, the library was screened for activity against FLuc using a biochemical assay of purified FLuc and KM concentrations of FLuc substrates (D-luciferin and ATP).
NCGC Assay Protocol Summary: Reagents: 50mM Tris acetate, pH 7.5; 10mM Mg acetate; 10uM D-luciferin (Sigma #L9504); 10uM ATP; 0.01% Tween-20; 0.05% BSA; 10nM P. pyralis luciferase (Sigma #L9506) Control compounds used were two known firefly luciferase inhibitors (compounds (2) and (5) in Auld et al., 2010), and DMSO. […]

Chain of Luciferin 4-monooxygenase (Photinus pyralis) (P08659 whole entry, looked up): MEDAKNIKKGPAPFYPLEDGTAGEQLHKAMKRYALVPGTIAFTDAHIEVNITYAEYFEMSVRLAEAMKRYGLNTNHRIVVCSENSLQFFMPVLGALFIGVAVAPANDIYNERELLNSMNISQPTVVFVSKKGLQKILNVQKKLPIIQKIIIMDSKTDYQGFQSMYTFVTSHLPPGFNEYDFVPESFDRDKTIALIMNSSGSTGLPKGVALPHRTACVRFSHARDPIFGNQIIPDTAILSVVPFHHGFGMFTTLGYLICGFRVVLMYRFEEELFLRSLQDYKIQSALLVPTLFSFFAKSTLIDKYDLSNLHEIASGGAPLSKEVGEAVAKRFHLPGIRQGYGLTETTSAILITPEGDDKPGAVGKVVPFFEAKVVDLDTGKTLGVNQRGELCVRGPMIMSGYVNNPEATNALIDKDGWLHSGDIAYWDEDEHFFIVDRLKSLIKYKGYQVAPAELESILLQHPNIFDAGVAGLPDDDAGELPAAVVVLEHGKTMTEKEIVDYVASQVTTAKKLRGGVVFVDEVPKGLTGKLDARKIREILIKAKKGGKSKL

Structure (SMILES) | Potency | activity change, negative = inhibition
CCN(Cc1ccccc1)C(=O)c1cn(-c2cccc(OC)c2)c(=O)c2ccccc12 | – | -12% (inactive)
CCCN1CCc2nc(N3CCN(C)CC3)ncc2C1 | – | -5.04% (inactive)
CCOC(=O)c1cc(OC(=O)c2ccccc2Cl)n(-c2ccccc2)n1 | – | -10.6% (inactive)
Cc1cccc(C(=O)NCCc2nc3ccccc3n2Cc2ccccc2Cl)c1 | – | -4.32% (inactive)
c1ccc(-c2cn3c(n2)CCc2ccc4cccnc4c2-3)cc1 | 10.7 µM (active) | –
COc1ccc(NC(=O)c2cc3cc(C)ccc3n2C)cc1 | – | -4.75% (inactive)
CCOc1ccc(NC(=O)CN(C)C(=O)c2cccc(S(=O)(=O)N3CCCC3)c2)cc1OCC | – | 2.17% (inactive)
COc1cc(-c2cc3n(C)c(C)c(CCC(=O)Nc4ccc(F)cc4)c(=O)n3n2)cc(OC)c1OC | – | 3.74% (inactive)
O=C(Nc1ccccc1)Nc1nnc(COc2ccccc2F)s1 | – | -1.08% (inactive)
COc1cccc(C2=CC(=O)C[C@H](c3ccc(F)cc3)C2)c1OC | – | -9.98% (inactive)
CC(C)CN(C(=O)CSc1ncnc2sccc12)C1CCS(=O)(=O)C1 (configuration not stated) | – | 3.7% (inactive)
O=C(NCCCN1CCOCC1)c1cc2c(s1)CCC2 | – | 3.35% (inactive)
CC1(C)CC(N2CCN(C(c3ccccc3)c3ccccc3)CC2)=CC(=[N+]2CCCCC2)C1 | – | 1.86% (inactive)
COc1ccc(N2CCN(C(=O)CSCc3nc(-c4ccccc4Cl)oc3C)CC2)cc1 | – | -11.4% (inactive)
Nc1c(C(=O)NCc2ccccc2)sc2nc3c(cc12)C(=O)CCC3 | – | 2.35% (inactive)
CC(C)c1csc(CN2CCC(CO)(Cc3ccccc3)CC2)n1 | 6.75 µM (active) | –
Cc1cc(=O)[nH]c(SCC(=O)Nc2ccc(Br)cc2)n1 | – | -4.58% (inactive)
C/C=C/C=C/C(=O)O | – | 3.4% (inactive)
CCOC(=O)C1=C(c2ccccc2)N=C2SCC(=O)N2C1c1ccc(O)c(OC)c1 (configuration not stated) | – | -1.7% (inactive)
Cc1cc(NC(=O)c2ccco2)c(=O)n(Cc2c(F)cccc2Cl)c1 | – | -4.61% (inactive)
CCOc1ccc(C(=O)Nc2c3c(nn2-c2ccccc2)CS(=O)(=O)C3)cc1 | – | 2.36% (inactive)
Cc1nnc(SCc2nc3ccccc3nc2C)s1 | – | -1.45% (inactive)
Cc1cc(NC(=O)COn2nnc3ccccc32)no1 | – | 4.3% (inactive)
O=C(CSc1nc(=O)n(Cc2cccnc2)c2c1CCC2)Nc1ccc(F)cc1F | – | -2.48% (inactive)
Cc1cc(=O)oc2c(C)c(OC(C)C(=O)NC3CCN(Cc4ccccc4)CC3)ccc12 (configuration not stated) | – | 0.301% (inactive)
COc1ccccc1N=C(C)C1=C(O)COC1=O | – | 2.19% (inactive)

Structure (SMILES) | Potency | activity change, negative = inhibition
Cc1nc(Nc2ccc3c(c2)OCCO3)c2nnn(Cc3ccccc3Cl)c2n1 | 26.9 µM (active) | –
CCn1c(SCC(=O)NCC2CCCO2)nc2ccccc21 (configuration not stated) | – | 2.93% (inactive)
CCOc1cccc(NC(=O)CC#N)c1 | – | 3.03% (inactive)
CSc1ccccc1NC(=O)COC(=O)CCCOc1ccc(C)cc1 | – | -0.833% (inactive)
Cc1cc(C(=O)COC(=O)CCCN2C(=O)c3ccccc3C2=O)c(C)n1C | 23.9 µM (active) | –
COCC(C)NS(=O)(=O)c1ccc(N2CCCCS2(=O)=O)cc1 (configuration not stated) | – | 1.96% (inactive)
COC(=O)c1ccccc1NC(=O)c1cnn(-c2ccc(F)cc2)c1-n1cccc1 | – | -3.25% (inactive)
COc1cc(F)c(C2=CC(=O)CC(C)(C)C2)cc1F | – | -3.48% (inactive)
CC(C)c1ccc(NC(=O)COC(=O)c2ccc(CN3CCCC3=O)cc2)cc1 | – | -0.471% (inactive)
CC(C)c1ccc(OCC(=O)N(Cc2ccc(N(C)C)cc2)C2CCS(=O)(=O)C2)cc1 (configuration not stated) | – | -0.839% (inactive)
O=C(Nc1ccccc1-c1ccccc1)c1cccs1 | – | 5.07% (inactive)
NC(=O)C1CCN(C(=O)/C(=C/c2ccco2)NC(=O)c2ccccc2)CC1 | – | -1.25% (inactive)
O=C(c1cc(COc2c(F)cccc2F)on1)N1CCSCC1 | 19 µM (active) | –
COc1ccc(C(=O)NC(=S)NNC(=O)c2c(-c3ccccc3)noc2C)cc1 | – | -0.585% (inactive)
CCOC(=O)C1CCCN(C(=O)/C=C/c2ccc(OC)cc2)C1 (configuration not stated) | – | -18.1% (inactive)
Cn1c(N)c(C(=O)COC(=O)COc2ccc(Cl)cc2)c(=O)n(C)c1=O | – | 0.687% (inactive)
O=C(Nc1ccccc1N1CCCC1)c1ccc2ccccc2c1 | 15.1 µM (active) | –
CCN1CCN(c2ncnc3c2cnn3-c2ccc(C)c(C)c2)CC1 | 9.53 µM (active) | –
O=c1c2ccccc2nc(N/N=C/c2ccccc2)n1O | 1.51 µM (active) | –
Cc1cccc(N(C(=O)c2sc(C)nc2C)C(C(=O)NCC2CCCO2)c2ccccc2)c1 (configuration not stated) | – | -0.32% (inactive)
O=C(Nc1ccc(NC(=O)c2ccc3c(c2)OCO3)cc1)c1cccc(Cl)c1 | – | -0.291% (inactive)
O=C(Cn1c(-c2cccs2)cc2ccccc21)NCCc1ccc(Cl)cc1 | – | -2.8% (inactive)
O=C(NCCCNC(=O)c1ccccc1Cl)c1cnccn1 | – | 0.753% (inactive)
CC1CCN(C(=O)COC(=O)CCC(=O)c2cccs2)CC1 | – | -5.08% (inactive)
Cc1ccc(C(=O)Nc2ccc3c(c2)OCO3)cc1S(=O)(=O)N1CCCCC1 | 16.9 µM (active) | –
O=C(NC1CC1)c1ccc(-c2ccccc2)cc1 | 16.9 µM (active) | –
